# Results taken from the supplement of paper PMC4466140.
# Target: CaNbp2
# Assay: SPOT peptide array binding signal intensity (averaged, normalized) (arbitrary units (background-subtracted, floor 0; scale differs between SH3 domains)); higher = stronger binding of the SH3 domain to the peptide
# Summary of the method: (§1)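 SH3 domains from four yeast species were expressed as GST fusions in E. coli BL21(DE3) and purified on glutathione Sepharose. Each was incubated at 10 μg/ml overnight at 4°C in TBS-based blocking buffer on cellulose membranes bearing synthetic 15-mer peptides, in which serines replaced cysteines. Bound protein was detected with anti-GST antibody, an HRP anti-mouse secondary and luminol, then imaged and quantified with Genespotter. The binding signal is the normalized, background-subtracted spot intensity averaged over replicates, in arbitrary units that are not the same from one domain to another.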
row,Binder,SPOT peptide array binding signal intensity
1,AGKRRLPLVRFKASD,384

# Target: CaRvs167
# Assay: as above
# Summary of the method: as §1
row,Binder,SPOT peptide array binding signal intensity
1,AGKRRLPLVRFKASD,51.3

# Target: CaRvs167-3
# Assay: as above
# Summary of the method: as §1
row,Binder,SPOT peptide array binding signal intensity
1,AGKRRLPLVRFKASD,226

# Target: CaSho1
# Assay: as above
# Summary of the method: as §1
row,Binder,SPOT peptide array binding signal intensity
1,AGKRRLPLVRFKASD,613

# Target: CaSla1-D1-D2
# Assay: as above
# Summary of the method: as §1
row,Binder,SPOT peptide array binding signal intensity
1,AGKRRLPLVRFKASD,162

# Target: CaSla1-D3
# Assay: as above
# Summary of the method: as §1
row,Binder,SPOT peptide array binding signal intensity
1,AGKRRLPLVRFKASD,114

# Target: ScAbp1
# Assay: as above
# Summary of the method: as §1
row,Binder,SPOT peptide array binding signal intensity
1,AGKRRLPLVRFKASD,146

# Target: ScBbc1
# Assay: as above
# Summary of the method: as §1
row,Binder,SPOT peptide array binding signal intensity
1,AGKRRLPLVRFKASD,30.8

# Target: ScBem1-D1
# Assay: as above
# Summary of the method: as §1
row,Binder,SPOT peptide array binding signal intensity
1,AGKRRLPLVRFKASD,68.5

# Target: ScBzz1-D1
# Assay: as above
# Summary of the method: as §1
row,Binder,SPOT peptide array binding signal intensity
1,AGKRRLPLVRFKASD,24

# Target: ScBzz1-D2
# Assay: as above
# Summary of the method: as §1
row,Binder,SPOT peptide array binding signal intensity
1,AGKRRLPLVRFKASD,44

# Target: ScCyk3
# Assay: as above
# Summary of the method: as §1
row,Binder,SPOT peptide array binding signal intensity
1,AGKRRLPLVRFKASD,71

# Target: ScFus1
# Assay: as above
# Summary of the method: as §1
row,Binder,SPOT peptide array binding signal intensity
1,AGKRRLPLVRFKASD,584

# Target: ScHof1
# Assay: as above
# Summary of the method: as §1
row,Binder,SPOT peptide array binding signal intensity
1,AGKRRLPLVRFKASD,5.5

# Target: ScHse1
# Assay: as above
# Summary of the method: as §1
row,Binder,SPOT peptide array binding signal intensity
1,AGKRRLPLVRFKASD,2480

# Target: ScLsb1
# Assay: as above
# Summary of the method: as §1
row,Binder,SPOT peptide array binding signal intensity
1,AGKRRLPLVRFKASD,4.5

# Target: ScLsb2
# Assay: as above
# Summary of the method: as §1
row,Binder,SPOT peptide array binding signal intensity
1,AGKRRLPLVRFKASD,6.5

# Target: ScLsb3
# Assay: as above
# Summary of the method: as §1
row,Binder,SPOT peptide array binding signal intensity
1,AGKRRLPLVRFKASD,478

# Target: ScLsb4
# Assay: as above
# Summary of the method: as §1
row,Binder,SPOT peptide array binding signal intensity
1,AGKRRLPLVRFKASD,25.5

# Target: ScMyo3
# Assay: as above
# Summary of the method: as §1
row,Binder,SPOT peptide array binding signal intensity
1,AGKRRLPLVRFKASD,5

# Target: ScMyo5
# Assay: as above
# Summary of the method: as §1
row,Binder,SPOT peptide array binding signal intensity
1,AGKRRLPLVRFKASD,3

# Target: ScNbp2
# Assay: as above
# Summary of the method: as §1
row,Binder,SPOT peptide array binding signal intensity
1,AGKRRLPLVRFKASD,626

# Target: ScPex13
# Assay: as above
# Summary of the method: as §1
row,Binder,SPOT peptide array binding signal intensity
1,AGKRRLPLVRFKASD,6.75

# Target: ScRvs167
# Assay: as above
# Summary of the method: as §1
row,Binder,SPOT peptide array binding signal intensity
1,AGKRRLPLVRFKASD,364

# Target: ScSho1
# Assay: as above
# Summary of the method: as §1
row,Binder,SPOT peptide array binding signal intensity
1,AGKRRLPLVRFKASD,2030

# Target: ScSla1-D1-D2
# Assay: as above
# Summary of the method: as §1
row,Binder,SPOT peptide array binding signal intensity
1,AGKRRLPLVRFKASD,1180

# Target: ScSla1-D3
# Assay: as above
# Summary of the method: as §1
row,Binder,SPOT peptide array binding signal intensity
1,AGKRRLPLVRFKASD,9.75

# Target: SpAbp1-D1
# Assay: as above
# Summary of the method: as §1
row,Binder,SPOT peptide array binding signal intensity
1,AGKRRLPLVRFKASD,592

# Target: SpBbc1
# Assay: as above
# Summary of the method: as §1
row,Binder,SPOT peptide array binding signal intensity
1,AGKRRLPLVRFKASD,5.25

# Target: SpBzz1-D1
# Assay: as above
# Summary of the method: as §1
row,Binder,SPOT peptide array binding signal intensity
1,AGKRRLPLVRFKASD,180

# Target: SpBzz1-D2
# Assay: as above
# Summary of the method: as §1
row,Binder,SPOT peptide array binding signal intensity
1,AGKRRLPLVRFKASD,1

# Target: SpCyk3
# Assay: as above
# Summary of the method: as §1
row,Binder,SPOT peptide array binding signal intensity
1,AGKRRLPLVRFKASD,67

# Target: SpHof1
# Assay: as above
# Summary of the method: as §1
row,Binder,SPOT peptide array binding signal intensity
1,AGKRRLPLVRFKASD,481

# Target: SpHof1-2
# Assay: as above
# Summary of the method: as §1
row,Binder,SPOT peptide array binding signal intensity
1,AGKRRLPLVRFKASD,99.5

# Target: SpHof1-3
# Assay: as above
# Summary of the method: as §1
row,Binder,SPOT peptide array binding signal intensity
1,AGKRRLPLVRFKASD,412

# Target: SpHse1
# Assay: as above
# Summary of the method: as §1
row,Binder,SPOT peptide array binding signal intensity
1,AGKRRLPLVRFKASD,536

# Target: SpLsb1
# Assay: as above
# Summary of the method: as §1
row,Binder,SPOT peptide array binding signal intensity
1,AGKRRLPLVRFKASD,17

# Target: SpLsb4
# Assay: as above
# Summary of the method: as §1
row,Binder,SPOT peptide array binding signal intensity
1,AGKRRLPLVRFKASD,354

# Target: SpMyo1
# Assay: as above
# Summary of the method: as §1
row,Binder,SPOT peptide array binding signal intensity
1,AGKRRLPLVRFKASD,3.5

# Target: SpNbp2
# Assay: as above
# Summary of the method: as §1
row,Binder,SPOT peptide array binding signal intensity
1,AGKRRLPLVRFKASD,1010

# Target: SpPex13
# Assay: as above
# Summary of the method: as §1
row,Binder,SPOT peptide array binding signal intensity
1,AGKRRLPLVRFKASD,42.5

# Target: SpRvs167
# Assay: as above
# Summary of the method: as §1
row,Binder,SPOT peptide array binding signal intensity
1,AGKRRLPLVRFKASD,248

# Target: SpSla1-D1-D2
# Assay: as above
# Summary of the method: as §1
row,Binder,SPOT peptide array binding signal intensity
1,AGKRRLPLVRFKASD,4

# Target: SpSla1-D3
# Assay: as above
# Summary of the method: as §1
row,Binder,SPOT peptide array binding signal intensity
1,AGKRRLPLVRFKASD,17.5
